Broadly, the inhibition is the relative decrease from the control value, in per cent.

Molecules are shown by their SMILES. Screen size: about 330,000 compounds; about 5,800 (1.8%) were called active. This excerpt belongs to a sample that is enriched for actives. Values without a mark were called inactive. Cut-off read from the data, not from the text of the source: active = inhibition mostly above about 38% (no sharp cut-off); inactive = mostly below about 40%.

This assay deals with Orexin/Hypocretin receptor type 1 (Homo sapiens) (UniProt O43613). As to the kind of experiment: blocks the human orexin 1 receptor (AID 485270).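 Note: 0% = agonist challenge alone and 100% = reference antagonist.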 The conditions noted are these: OX1R-expressing cells, FRET antagonist read-out; at 6.6 µM; hits give high values.
Sequence of Orexin/Hypocretin receptor type 1 (Homo sapiens) (O43613 whole entry, looked up): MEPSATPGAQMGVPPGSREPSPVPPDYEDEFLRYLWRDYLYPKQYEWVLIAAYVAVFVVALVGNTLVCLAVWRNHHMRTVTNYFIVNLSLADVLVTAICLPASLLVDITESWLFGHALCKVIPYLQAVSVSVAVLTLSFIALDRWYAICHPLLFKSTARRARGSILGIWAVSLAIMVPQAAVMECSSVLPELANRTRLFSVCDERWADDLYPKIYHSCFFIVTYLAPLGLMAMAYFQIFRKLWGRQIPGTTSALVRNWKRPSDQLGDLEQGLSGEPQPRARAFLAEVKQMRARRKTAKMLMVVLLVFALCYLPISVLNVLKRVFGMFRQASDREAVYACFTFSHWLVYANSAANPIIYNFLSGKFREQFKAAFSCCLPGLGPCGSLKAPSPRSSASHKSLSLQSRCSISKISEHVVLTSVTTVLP
Regarding `CN(CCOc1ccc(Br)cc1)CC(=O)Nc1cccc(S(=O)(=O)NC2=NCCC2)c1`, the inhibition was 18.8%.

Turning to `O=C(Nc1ccc(Br)cn1)c1ccc([N+](=O)[O-])o1`, the inhibition was 64.5% (active).

Turning to `O=C(COC(=O)C1CCCO1)Nc1nc(-c2ccc(F)cc2)cs1` (stereo unspecified), the inhibition is 5.35%.

In the case of `Cc1c(CN2CC[C@@H](N3CCN(c4ccccn4)CC3)[C@H](O)C2)[nH]c2ccc(F)cc12`, the inhibition is -1.02%.

Regarding `CC(C)OCCCNC(=O)c1cc(Sc2ccc(F)cc2)nc2ccccc12`, the inhibition was 23.4%.

Regarding `CCn1nnnc1SCC(=O)c1ccc(C)cc1C`, the inhibition is 12.5%.

For `Nc1nc(-c2sc3nc4c(cc3c2N)CCCC4)nc(N2CCOCC2)n1`, the inhibition is 95.8% (active).

Turning to `Cc1cc(C)nc(NC(=O)Nc2ccccc2C(F)(F)F)n1`, the inhibition is 19.6%.

`CC(=O)Nc1ccc(S(=O)(=O)NCCC(=O)N2CCN(c3ccccc3Cl)CC2)cc1`: the inhibition is 13.1%.

In the case of `CC(=O)c1ccc(NC(=O)Nc2ccc([N+](=O)[O-])cc2C)cc1`, the inhibition is 26%.

In the case of `COc1ccccc1C(=O)COC(=O)COc1ccc(C#N)cc1`, the inhibition is 5.7%.

Turning to `CNC(=O)c1cccc2nc3ccccc3nc12`, the inhibition is 61.4% (active).

With `c1ccc2c(CCN3CCNC[C@H]3Cc3cccc4ccccc34)cccc2c1`, the inhibition is 3.65%.

On to `O=C1c2ccccc2C(=O)N1c1cccc2ccccc12`, for which the inhibition is 17%.

On to `Cc1cccc(OCC(=O)OCC(=O)Nc2ccc(Cl)cn2)c1`, for which the inhibition is 4.09%.

On to `O=C(CN1C(=O)NC2(CCCCCCC2)C1=O)NCc1ccc(F)cc1`, for which the inhibition is 8.6%.

On to `Cn1nnnc1SCC(=O)Nc1cccc(S(=O)(=O)N2CCCCC2)c1`, for which the inhibition is 12%.

Consider `CSCCC(NC(=O)c1cc([N+](=O)[O-])cc([N+](=O)[O-])c1)c1nc2ccccc2[nH]1` (stereo unspecified), for which the inhibition was 82% (active).

In the case of `CN(CC(=O)O)S(=O)(=O)c1ccc2oc3ccccc3c2c1`, the inhibition was 7.24%.

For `Cc1cc(C)c(C#N)c(SCc2[nH]nc3c2C(c2ccccc2)C(C#N)=C(N)O3)n1` (stereo unspecified), the inhibition was 60.2% (active).

On to `COc1ccc(-c2sc3ccc(OC)cc3c2C#Cc2ccccn2)cc1`, for which the inhibition was 8.84%.

As for `COc1cc(OC)c(S(=O)(=O)Nc2ccccc2C(=O)O)cc1S(=O)(=O)Nc1ccccc1C(=O)O`, the inhibition was 3.5%.

For `Cn1nnc2cc(C(=O)NCCC3=CCCCC3)ccc21`, the inhibition is 20.7%.

With `CCC(CO)Oc1cc(NC(=O)c2cccc(F)c2)c2ncn(C(C)C)c2c1` (stereo unspecified), the inhibition is 10.7%.

Regarding `C=CC[C@@H](CC(=O)N[C@@H](CO)Cc1ccccc1)C(=O)N[C@H](COC(=O)[C@H](CC=C)CC(=O)OC(C)(C)C)Cc1ccccc1`, the inhibition was 3.4%.

Take `O=C(Nc1ncc([N+](=O)[O-])s1)C1COc2ccccc2O1` (stereo unspecified): the inhibition was 57.4% (active).

With `COc1ccc(-c2nc(CS(=O)CC(=O)NCc3ccccn3)c(C)o2)cc1` (stereo unspecified), the inhibition was 1.65%.

`O=C(CNC(=O)Cc1ccccc1)N=Nc1c(O)[nH]c2ccc(Br)cc12`: the inhibition is 8.32%.

On to `O=C(CN1C(=O)NC2(CCOc3ccccc32)C1=O)Nc1cccc([N+](=O)[O-])c1` (stereo unspecified), for which the inhibition was 7.29%.

As for `Cc1ccc(NC(=O)C2CCC(C(C)(C)C)CC2)cc1S(=O)(=O)N1CCOCC1` (stereo unspecified), the inhibition is 13.3%.

As to `Cc1ccc(S(=O)(=O)N2C[C@@H]3CCCC[C@@H]3[C@@H](C)[C@H]2c2cn(Cc3ccccc3)c3ccc(F)cc23)cc1`, the inhibition was 3.67%.

In the case of `CCCCNC(=O)C(C)N(CCN(C)C)C(=O)CCCCCN1C(=O)NC(c2ccc(Cl)cc2)C(C(=O)OCc2ccccc2)=C1C` (stereo unspecified), the inhibition is 7.69%.

On to `COc1ccccc1-c1sc2ccccc2c1C#CC1(O)CCCCC1`, for which the inhibition was 6.27%.

Take `COCCN(Cc1nc(-c2ccc(C(F)(F)F)cc2)no1)C(C)C`: the inhibition was -2.95%.

With `Cc1c(NC(=O)CN(C)CC(=O)Nc2ccc(F)c(F)c2F)c(=O)n(-c2ccccc2)n1C`, the inhibition is 4.65%.

`COc1cccc(/C=C/c2ccc3ccccc3n2)c1OC(C)=O`: the inhibition was 92% (active).

For `COc1ccccc1CNC(=O)C1CCCN(S(=O)(=O)c2cccc3cccnc23)C1` (stereo unspecified), the inhibition is 11.7%.

`COC(=O)[C@]1(Cc2ccccc2)N[C@H](CN(C)S(=O)(=O)c2ccc(OC(F)(F)F)cc2)[C@@H]2C(=O)N(C)C(=O)[C@@H]21`: the inhibition is 5.12%.

Take `Cc1ccc(S(=O)(=O)Nc2ccc3c(c2)C(=O)N([C@H](C)CO)C[C@@H](C)[C@@H](CN(C)C(=O)Nc2cccc4ccccc24)O3)cc1`: the inhibition is 2.14%.

Consider `Cc1ccccc1-c1ccc(Nc2ccc(C(=O)N3CCOCC3)cc2)nn1`, for which the inhibition is 20.7%.

For `O=C(N/N=C/c1c(Cl)[nH]c2ccccc12)c1sc2ccccc2c1Cl`, the inhibition is 100% (active).

On to `COCc1ccc(C(=O)NC2CC(C)(C)Cc3c2cnn3-c2ccc(C)cc2)o1` (stereo unspecified), for which the inhibition is 34.1%.

For `CC1O[C@@H](OC2C(O)C(C)O[C@H](OC(=O)[C@]34CCC(C)(C)C[C@H]3C3=CCC5[C@@]6(C)CC(O)C(O[C@@H]7OC(CO)C(O)[C@@H](O)[C@@H]7O)[C@@](C)(C(=O)O)C6CC[C@@]5(C)[C@]3(CO)CC4)C2O[C@H]2OC(C)[C@@H](O[C@@H]3OCC(O[C@@H]4OC(CO)C(O)[C@H](O)C4O)[C@@H](O)[C@@H]3O)[C@H](O)C2O)C(O)C(O)C1O` (stereo partly specified), the inhibition was 10.6%.

For `CCc1nnc(NC(=O)CSCc2cc(=O)n3cc(C)sc3n2)s1`, the inhibition is 8.1%.

Consider `Cc1c(C(=O)OCC(=O)N(CCC#N)c2ccccc2)oc2c1ccc1ccccc12`, for which the inhibition is 60.1% (active).

For `CCOc1ccc(N(CC(=O)NCc2ccc(OC)cc2)S(=O)(=O)c2c(C)noc2C)cc1`, the inhibition is 0.77%.

On to `COc1ccc(C2(c3ccc(OC)cc3)NC(=O)N(CC(=O)Nc3cc(C)on3)C2=O)cc1`, for which the inhibition is 14%.

With `O=C(Nc1ccc(Br)cn1)c1ccc([N+](=O)[O-])cc1Cl`, the inhibition was 13.9%.

Turning to `CC(C)(C)OC(=O)C1=C(CO)CS[C@@H]2[C@H](NC(=O)Cc3ccccc3)C(=O)N12`, the inhibition was 17.7%.

Turning to `C/C(N)=C(/C#N)C(=O)COC(=O)c1cc(-c2ccccc2)nc2ccc(Br)cc12`, the inhibition was 8.99%.

As for `CSc1ccc(/C=N/NC(=O)c2cccc(Cl)c2)cc1`, the inhibition was 44.4% (active).

Turning to `Cc1nc(-c2ccc([N+](=O)[O-])cc2)c(-c2ccccc2)o1`, the inhibition is 5.07%.

Turning to `CC[C@]12c3[nH]c4ccc(OC)cc4c3CCN1C(=O)C(CC(=O)NCCN1CCOCC1)C[C@@H]2C(=O)N1CCN(C(=O)C2CC2)CC1` (stereo partly specified), the inhibition was 17.4%.

As to `Cc1ccc(S(=O)(=O)N2CCN(C(=O)CN3C(=O)NC(C)(c4ccc(Cl)cc4)C3=O)CC2)c(C)c1` (stereo unspecified), the inhibition was 4.7%.

As for `C=CC[C@@H](CC(=O)N[C@H](CO)Cc1ccccc1)C(=O)N[C@H](C)COC(=O)[C@@H](CC=C)Cc1ccc(F)cc1`, the inhibition is 20.2%.

For the compound `Cc1noc(C)c1NC(=O)Nc1cccc2c1O[C@H](CN(C)C(=O)Nc1ccccc1)[C@@H](C)CN([C@H](C)CO)C2=O`, the inhibition was 6.95%.

Regarding `CN(C(=O)CSc1nnnn1-c1ccccc1)C1CCCCC1`, the inhibition was 9.05%.

With `O=C1COc2ccc(C(=O)COC(=O)c3ccccc3Cl)cc2N1`, the inhibition is 8.89%.

`COc1ccccc1OCCNCC(O)COc1cccc2[nH]c3ccccc3c12` (stereo unspecified): the inhibition was 59.7% (active).

With `O=C(Nc1cc(S(=O)(=O)N2CCCCC2)ccc1Cl)C1COc2ccccc2O1` (stereo unspecified), the inhibition is 2.12%.

For the compound `C=CCC[C@H](Cc1ccc(F)cc1)C(=O)OC[C@@H](NC(=O)[C@@H](CC=C)CC(=O)N[C@H](CO)Cc1ccccc1)C(C)(C)C`, the inhibition was -2.5%.

Regarding `COc1cccc(CNC(=O)COC(=O)CN2C(=O)NC3(CCCCC3C)C2=O)c1` (stereo unspecified), the inhibition was 4.53%.

`O=S(=O)([N-]c1nc2ccccc2nc1-[n+]1ccc(Cc2ccccc2)cc1)c1ccc(Br)s1`: the inhibition was 20.8%.

Take `Cc1nn(-c2ccc([N+](=O)[O-])cc2)c(N)c1-c1ccccc1`: the inhibition is 62.8% (active).

Regarding `CN1c2ccc(C=O)c3c(C=O)ccc(c23)N(C)C1(C)C`, the inhibition is 38.9% (active).

On to `Fc1ccc2[nH]c3c(N4CCSCC4)ncnc3c2c1`, for which the inhibition is 85.8% (active).

Take `COc1ccc(NC(=O)C2CCCN(S(=O)(=O)c3cccc4cccnc34)C2)cc1OC` (stereo unspecified): the inhibition is 22.1%.

As for `COC(=O)COc1cccc2c(=O)n(CC(=O)NCCc3ccc(OC)c(OC)c3)ccc12`, the inhibition is 1.07%.

Regarding `O=C(NCc1ccco1)C1CCCN(S(=O)(=O)c2ccccc2)C1` (stereo unspecified), the inhibition was 22.4%.

On to `O=C1N[C@H](Cc2ccccc2)C(=O)N[C@H]1Cc1cn(S(=O)(=O)c2ccccc2)c2ccccc12`, for which the inhibition is 24.8%.

In the case of `COc1ccc(Br)cc1CN(C)C(=O)C1CC(=O)N(C2CCCC2)C1` (stereo unspecified), the inhibition was 8.23%.

As to `Cc1cc(C)nc(N/N=C/c2c(C)oc3ccccc23)n1`, the inhibition is 24.7%.

Consider `O=C(Nc1cc(S(=O)(=O)N2CCOCC2)ccc1N1CCOCC1)c1c(F)cccc1Cl`, for which the inhibition is 8.73%.

For the compound `COc1cc(NC(=O)COC(=O)c2cc(S(=O)(=O)N3CCOCC3)ccc2F)cc(OC)c1`, the inhibition is 15.3%.

As to `Cc1ccc(-c2noc(CSc3nnc(-c4ccncc4)n3-c3ccc(F)cc3)n2)cc1`, the inhibition was 13.8%.

As for `C[C@H]1CN([C@@H](C)CO)C(=O)Cc2cc(NS(C)(=O)=O)ccc2O[C@@H]1CN(C)CC1CC1`, the inhibition is 1.83%.

On to `COc1ccc(S(=O)(=O)Nc2cccc3c2O[C@H](CN(C)S(=O)(=O)c2ccc(OC)cc2)[C@@H](C)CN([C@H](C)CO)C3=O)cc1`, for which the inhibition is -2.59%.

`CC(=O)Oc1cccc(C(=O)Nc2ccccc2NC(=O)c2cccc(OC(C)=O)c2)c1`: the inhibition was 6.54%.

Turning to `CS(=O)(=O)N(CC(=O)N1CCN(c2cccc(Cl)c2)CC1)c1ccccc1`, the inhibition was -2.69%.

Regarding `COc1ccc(NC(=O)N(C)C[C@H]2Oc3ccc(NC(=O)C4CC4)cc3C(=O)N([C@H](C)CO)C[C@@H]2C)cc1`, the inhibition is 9.29%.

With `CCSc1nsc(NC(=O)Nc2ccccc2OC)n1`, the inhibition was 6.99%.

Source of the values: PubChem BioAssay AID485270 (The Scripps Research Institute Molecular Screening Center, 2010).
